The molecules below were run against T1, Transcription intermediary factor 1-alpha (Homo sapiens) (UniProt O15164). Settings: Compound concentration 20.0 uM, Protein concentration 2.0 uM, Result type QC Liability.
T1 sequence (whole entry): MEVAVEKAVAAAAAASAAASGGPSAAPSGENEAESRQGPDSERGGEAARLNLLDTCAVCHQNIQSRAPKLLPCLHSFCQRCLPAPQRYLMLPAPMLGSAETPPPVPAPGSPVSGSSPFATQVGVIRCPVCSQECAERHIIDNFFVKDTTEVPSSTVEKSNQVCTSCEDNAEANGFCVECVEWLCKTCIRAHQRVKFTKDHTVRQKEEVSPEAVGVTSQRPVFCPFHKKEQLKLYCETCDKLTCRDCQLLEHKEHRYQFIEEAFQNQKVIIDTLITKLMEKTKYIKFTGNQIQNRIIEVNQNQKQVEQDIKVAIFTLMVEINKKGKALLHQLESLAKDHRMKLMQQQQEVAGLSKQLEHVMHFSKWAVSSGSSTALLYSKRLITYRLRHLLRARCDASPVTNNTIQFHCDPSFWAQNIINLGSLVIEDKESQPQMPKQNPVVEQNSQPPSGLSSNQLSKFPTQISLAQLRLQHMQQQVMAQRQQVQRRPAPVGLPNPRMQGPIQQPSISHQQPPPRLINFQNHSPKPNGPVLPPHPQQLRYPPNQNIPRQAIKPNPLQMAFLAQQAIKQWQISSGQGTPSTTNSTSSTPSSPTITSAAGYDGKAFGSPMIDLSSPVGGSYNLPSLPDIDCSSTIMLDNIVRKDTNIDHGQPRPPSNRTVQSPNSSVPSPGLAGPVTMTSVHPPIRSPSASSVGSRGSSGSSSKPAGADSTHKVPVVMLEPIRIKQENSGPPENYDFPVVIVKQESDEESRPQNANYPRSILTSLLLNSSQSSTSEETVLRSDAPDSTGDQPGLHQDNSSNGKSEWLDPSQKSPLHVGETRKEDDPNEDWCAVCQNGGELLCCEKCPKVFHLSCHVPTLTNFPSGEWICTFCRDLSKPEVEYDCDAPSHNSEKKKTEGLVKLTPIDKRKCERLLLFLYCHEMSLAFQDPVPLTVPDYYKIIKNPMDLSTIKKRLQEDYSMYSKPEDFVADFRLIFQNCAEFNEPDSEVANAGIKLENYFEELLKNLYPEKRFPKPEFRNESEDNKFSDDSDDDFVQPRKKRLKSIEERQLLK

Row | SMILES | ΔTm [°C]
1 | O=C(N[C@H]1CCC[C@H](CO)C1)C1CCN(c2nc3cc(Cl)c(-c4ccc(Cl)cc4)cc3o2)CC1 | 1.95
2 | Cc1cc(C2CCCNC2)ccc1Nc1ncc(Br)c(NCc2cccc3c2C(C)(C)C(=O)N3)n1 (centres undefined) | -2.52
3 | CS(=O)(=O)CCNCc1ccc(-c2ccc3ncnc(Nc4ccc(OCc5cccc(F)c5)c(Cl)c4)c3c2)o1 | -3.02
4 | CN(C)C/C=C/C(=O)Nc1cccc(S(=O)(=O)N2CCC(NC(=O)c3n[nH]cc3NC(=O)c3c(Cl)cc(Cl)cc3Cl)CC2)c1 | 0.7

Source: ChEMBL document CHEMBL5308504, “Tm Shift (DSF) assay results for EUbOPEN Chemogenomics Library” (2023)
